Where “and” joins values, the source holds several entries; their conditions need not be identical. Equal entries are not always repeated. The source holds several records for some structures; these can differ, active in one and inactive in another. Calls of active or inactive are those of the source. The calls were made as follows: active = hit-call score of the fitted dose curve at least 0.9, where 1 is the maximum; inactive = score below 0.9.
Columns and labels:
[1] = read-out: Matrix Metallopeptidase 3 (MMP3), MMP3 (gene 4314); test: BSK_BF4T_MMP3: BioMAP Diversity Plus: BF4T Assay for Matrix Metallopeptidase 3 (MMP3) Biomarker Activity (AID 2284271); details: primary human bronchial epithelial cells with fibroblasts
In short: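 Co-culture of human bronchial epithelial cells and dermal fibroblasts dosed 24 h; MMP-3 measured by ELISA, positive-direction fit versus DMSO. Cytotoxicity tracked by SRB total-protein staining (560 nm) in parallel cultures.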

[2] = read-out: Tissue plasminogen activator (tPA), PLAT (gene 5327); test: BSK_BF4T_tPA: BioMAP Diversity Plus: BF4T Assay for Tissue plasminogen activator (tPA) Biomarker Activity (AID 2284272); details: primary human bronchial epithelial cells with fibroblasts
In short: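 tPA level quantified by ELISA at 24 h post-treatment in bronchial epithelial/dermal fibroblast co-cultures, gain of signal scored against DMSO baseline. Parallel cultures stained with 0.1% SRB (560 nm) to flag overt cytotoxicity.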

[3] = read-out: Plasminogen Activator Inhibitor-1 (PAI1), SERPINE1 (gene 5054); test: BSK_BF4T_PAI1: BioMAP Diversity Plus: BF4T Assay for Plasminogen Activator Inhibitor-1 (PAI1) Biomarker Activity (AID 2284273); details: primary human bronchial epithelial cells with fibroblasts
In short: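 Co-culture of human bronchial epithelial cells and dermal fibroblasts exposed to compound for 24 h. PAI-1 measured by ELISA; activity fitted in positive direction versus DMSO. Parallel SRB staining assessed overt cytotoxicity.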

[4] = BSK_BF4T_SRB: Viability Assessment in the BioMAP Diversity Plus: BF4T Assay (AID 2284274); details: primary human bronchial epithelial cells with fibroblasts
In short: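 Co-culture of human bronchial epithelial cells and dermal fibroblasts (BioMAP BF4T) exposed 24 h. Total protein by sulforhodamine B staining (0.1% SRB after 10% TCA fixation, 560 nm) in parallel cultures; fitted vs DMSO.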

[5] = read-out: urokinase Plasminogen Activator (uPA), PLAU (gene 5328); test: BSK_BF4T_uPA: BioMAP Diversity Plus: BF4T Assay for urokinase Plasminogen Activator (uPA) Biomarker Activity (AID 2284275); details: primary human bronchial epithelial cells with fibroblasts
In short: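 Co-culture of human bronchial epithelial cells and dermal fibroblasts; uPA quantified by ELISA 24 hours after dosing, fitted relative to DMSO. Parallel SRB total-protein staining assessed overt cytotoxicity.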

[6] = read-out: Matrix Metallopeptidase 9 (MMP9), MMP9 (gene 4318); test: BSK_BF4T_MMP9: BioMAP Diversity Plus: BF4T Assay for Matrix Metallopeptidase 9 (MMP9) Biomarker Activity (AID 2284276); details: primary human bronchial epithelial cells with fibroblasts
In short: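 Co-culture of human bronchial epithelial cells and dermal fibroblasts dosed for 24 h; MMP-9 quantified by ELISA and fitted upward versus DMSO. Cytotoxicity monitored in parallel cultures by SRB total-protein staining at the biomarker time point.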

[7] = read-out: Interleukin-8 (IL8), CXCL8 (gene 3576); test: BSK_IMphg_IL8: BioMAP Diversity Plus: IMphg Assay for Interleukin-8 (IL8) Biomarker Activity (AID 2284277); details: primary human endothelial cells with macrophages
In short: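 Co-culture of human venular endothelial cells and macrophages exposed to chemicals for 24 h; IL-8 quantified by ELISA and compared against the DMSO baseline, with SRB total-protein staining in parallel cultures for cytotoxicity.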

[8] = read-out: Intercellular Adhesion Molecule 1 (ICAM1), ICAM1 (gene 3383); test: BSK_BE3C_ICAM1: BioMAP Diversity Plus: BE3C Assay for Intercellular Adhesion Molecule 1 (ICAM1) Biomarker Activity (AID 2284278); details: primary human bronchial epithelial cells;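 as to outcome: cell-surface ICAM-1 protein level quantified by ELISA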
In short: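 Primary human bronchial epithelial cells in BE3C system, 24 h after chemical dosing; cell-surface ICAM-1 measured by ELISA relative to DMSO. Parallel SRB staining (0.1% SRB after 10% TCA fixation, read at 560 nm) assessed cytotoxicity.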

[9] = read-out: Interferon-inducible T-cell alpha chemoattractant (ITAC), CXCL11 (gene 6373); test: BSK_BE3C_ITAC: BioMAP Diversity Plus: BE3C Assay for Interferon-inducible T-cell alpha chemoattractant (ITAC) Biomarker Activity (AID 2284279); details: primary human bronchial epithelial cells
In short: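 Steps: dose human bronchial epithelial cells with chemical; incubate 24 h; measure I-TAC by ELISA; fit endpoint in positive direction against DMSO control. Cytotoxicity was checked in parallel cultures by SRB staining at harvest.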

[10] = read-out: Interleukin-8 (IL8), CXCL8 (gene 3576); test: BSK_BE3C_IL8: BioMAP Diversity Plus: BE3C Assay for Interleukin-8 (IL8) Biomarker Activity (AID 2284280); details: primary human bronchial epithelial cells
In short: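 IL-8 signal gain, normalised to DMSO vehicle, was scored after a 24 h chemical exposure of primary human bronchial epithelial cells, with detection by ELISA.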

[11] = read-out: Epidermal growth factor receptor (EGFR), EGFR (gene 1956); test: BSK_BE3C_EGFR: BioMAP Diversity Plus: BE3C Assay for Epidermal growth factor receptor (EGFR) Biomarker Activity (AID 2284281); details: primary human bronchial epithelial cells
In short: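 Compound is added to human bronchial epithelial cells, cells incubate 24 h, then EGFR is detected by ELISA. Values reflect positive-direction fitting relative to DMSO.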

KRT18 (gene 3875) = test: BSK_BE3C_Keratin818: BioMAP Diversity Plus: BE3C Assay for Keratin 818 Biomarker Activity (AID 2284282); details: primary human bronchial epithelial cells
In short: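 Primary human bronchial epithelial cells treated 24 h; Keratin 8/18 quantified by ELISA, fit relative to DMSO. Cytotoxicity tracked in parallel cultures by sulforhodamine B total-protein staining.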

[12] = read-out: Matrix Metallopeptidase 9 (MMP9), MMP9 (gene 4318); test: BSK_BE3C_MMP9: BioMAP Diversity Plus: BE3C Assay for Matrix Metallopeptidase 9 (MMP9) Biomarker Activity (AID 2284283); details: primary human bronchial epithelial cells
In short: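 Endpoint is the ELISA MMP-9 signal in human primary bronchial epithelial cultures taken 24 h after chemical dosing. DMSO serves as negative control and baseline, with gain-of-signal fitting.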

[13] = read-out: Plasminogen activator inhibitor-1 (PAI1), SERPINE1 (gene 5054); test: BSK_CASM3C_PAI1: BioMAP Diversity Plus: CASM3C Assay for Plasminogen activator inhibitor-1 (PAI1) Biomarker Activity (AID 2284284); details: primary human coronary artery smooth muscle cells;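 also: PAI-1 protein level measured by ELISA 24 h after dosing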
[14] = read-out: Monocyte Chemoattractant Protein-1 (MCP1), CCL2 (gene 6347); test: BSK_hDFCGF_MCP1: BioMAP Diversity Plus: hDFCGF Assay for Monocyte Chemoattractant Protein-1 (MCP1) Biomarker Activity (AID 2284285); details: primary human foreskin fibroblasts
In short: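 Human foreskin fibroblasts (hDFCGF system) were exposed to compound and secreted MCP-1 was measured by ELISA after 24 hours. Activity was fitted relative to DMSO. Cytotoxicity was checked by SRB total-protein staining in parallel cultures.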

[15] = read-out: Vascular cell adhesion molecule 1 (VCAM1), VCAM1 (gene 7412); test: BSK_IMphg_VCAM1: BioMAP Diversity Plus: IMphg Assay for Vascular cell adhesion molecule 1 (VCAM1) Biomarker Activity (AID 2284286); details: primary human endothelial cells with macrophages
In short: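 Human venular endothelial cells co-cultured with macrophages; VCAM-1 quantified by ELISA 24 h after dosing, fitted in the positive direction against DMSO. Cytotoxicity was checked in parallel cultures by SRB total-protein staining (0.1% SRB after 10% TCA fixation, 560 nm).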

[16] = read-out: Intercellular Adhesion Molecule 1 (ICAM1), ICAM1 (gene 3383); test: BSK_hDFCGF_ICAM1: BioMAP Diversity Plus: hDFCGF Assay for Intercellular Adhesion Molecule 1 (ICAM1) Biomarker Activity (AID 2284287); details: primary human foreskin fibroblasts
In short: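 Primary human foreskin fibroblasts (hDFCGF system) dosed with chemical; ICAM-1 quantified by ELISA at 24 h relative to DMSO. Parallel SRB total-protein staining to assess overt cytotoxicity.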

CD40, CD40 (gene 958) = test: BSK_IMphg_CD40: BioMAP Diversity Plus: IMphg Assay for CD40 Biomarker Activity (AID 2284288); details: primary human endothelial cells with macrophages
In short: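 Venular endothelial cells co-cultured with macrophages (human primary), CD40 measured by ELISA 24 h after dosing. Positive-direction fit vs DMSO baseline; cytotoxicity tracked by SRB total-protein staining in parallel cultures.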

[17] = read-out: TIMP metallopeptidase inhibitor 2 (TIMP2), TIMP2 (gene 7077); test: BSK_hDFCGF_TIMP2: BioMAP Diversity Plus: hDFCGF Assay for TIMP metallopeptidase inhibitor 2 (TIMP2) Biomarker Activity (AID 2284289); details: primary human foreskin fibroblasts
In short: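 Primary human foreskin fibroblasts in the hDFCGF system, dosed for 24 h; TIMP-2 level measured by ELISA, fitted in the positive direction against DMSO; cytotoxicity checked in parallel by sulforhodamine B total protein staining.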

[18] = read-out: Interleukin-1 alpha (IL1a), IL1A (gene 3552); test: BSK_IMphg_IL1a: BioMAP Diversity Plus: IMphg Assay for Interleukin-1 alpha (IL1a) Biomarker Activity (AID 2284290); details: primary human endothelial cells with macrophages
In short: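 Human venular endothelial cells co-cultured with macrophages, IMphg system. IL-1α is measured by ELISA 24 h after dosing and fitted in the positive direction against DMSO. Cytotoxicity is assessed by SRB staining of parallel cultures.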

In the case of `C[C@@H]1C[C@H]2[C@@H]3CCC4=CC(=O)C=C[C@]4(C)[C@@]3(F)[C@@H](O)C[C@]2(C)[C@@]1(O)C(=O)COP(=O)(O)O`, the outcome [1] is reported as “inactive”, the outcome [2] is reported as “inactive” and the outcome [3] is reported as “inactive”. The outcome [4] was “inactive”, the outcome [5] was “inactive” and the outcome [6] was “inactive”. The AC50 [7] was 309 nM (active) and 884 nM (active), the outcome [8] was “inactive” and the outcome [9] was “inactive”. For the same compound, the AC50 [10] was 1.6 µM (active) and 182 nM (active), the outcome [11] was “inactive” and the outcome (KRT18 (gene 3875)) was “inactive”. The outcome [12] was “inactive”, the outcome [13] was “inactive” and the outcome [14] was “inactive”. The AC50 [15] was 3.41 µM (active), the outcome [15] was “inactive” and the outcome [16] was “inactive”. For the same compound, the AC50 (CD40, CD40 (gene 958)) was 13.3 µM (active), the outcome (CD40, CD40 (gene 958)) was “inactive” and the AC50 [17] was 966 nM (active). The outcome [17] was “inactive”, the AC50 [18] was 3.58 µM (active) and the outcome [18] was “inactive”.

For `OCCC(F)(F)C(F)(F)C(F)(F)C(F)(F)C(F)(F)C(F)(F)C(F)(F)C(F)(F)F`, the outcome [1] was “inactive”, the AC50 [2] was 8.17 µM (active) and 7.72 µM (active) and the AC50 [3] was 23.8 µM (active) and 18.6 µM (active). The AC50 [4] was 27.2 µM (active) and 34.7 µM (active), the AC50 [5] was 30 µM (active) and 17.7 µM (active) and the AC50 [6] was 28 µM (active) and 16.3 µM (active). For the same compound, the AC50 [7] was 30 µM (active) and 44.7 µM (active), the AC50 [8] was 22.2 µM (active) and 46.7 µM (active) and the AC50 [9] was 23.5 µM (active) and 18.4 µM (active). The AC50 [10] was 12.3 µM (active) and 13.3 µM (active), the AC50 [11] was 21.8 µM (active) and the outcome [11] was “inactive”. The AC50 (KRT18 (gene 3875)) was 24.7 µM (active) and 16.8 µM (active), the AC50 [12] was 14.2 µM (active) and 30 µM (active) and the AC50 [13] was 44.5 µM (active) and 41 µM (active). The AC50 [14] was 17.1 µM (active) and 11.3 µM (active), the AC50 [15] was 45.5 µM (active) and 44.5 µM (active) and the AC50 [16] was 18.1 µM (active) and 18.3 µM (active). For the same compound, the AC50 (CD40, CD40 (gene 958)) was 46.1 µM (active) and 45.6 µM (active), the AC50 [17] was 5.95 µM (active) and 16.2 µM (active) and the AC50 [18] was 39.6 µM (active). For the same compound, the outcome [18] was “inactive”.

For `C=C(C)C(=O)OCCC(F)(F)C(F)(F)C(F)(F)C(F)(F)C(F)(F)C(F)(F)F`, the outcome [1] was “inactive”, the outcome [2] was “inactive” and the outcome [3] was “inactive”. For the same compound, the outcome [4] was “inactive”, the outcome [5] was “inactive” and the outcome [6] was “inactive”. For the same compound, the outcome [7] was “inactive”, the outcome [8] was “inactive” and the outcome [9] was “inactive”. For the same compound, the outcome [10] was “inactive”, the outcome [11] was “inactive” and the AC50 (KRT18 (gene 3875)) was 2.19 µM (active). For the same compound, the outcome (KRT18 (gene 3875)) was “inactive”, the outcome [12] was “inactive” and the outcome [13] was “inactive”. For the same compound, the outcome [14] was “inactive”, the outcome [15] was “inactive” and the outcome [16] was “inactive”. For the same compound, the outcome (CD40, CD40 (gene 958)) was “inactive”, the outcome [17] was “inactive” and the outcome [18] was “inactive”.

Source: PubChem BioAssay (EPA / NIEHS)
